# PubChem BioAssay (EPA / NIEHS)
# The source made the active and inactive calls. How the source made its calls: active means hit-call score of the fitted dose curve at least 0.9, where 1 is the maximum; inactive means score below 0.9.
# Assay: APR_HepG2_P-H2AX_1hr: Apredica 1-hour HepG2 Assay for H2AX Phosphorylation (AID 2282673)
# Details: high-content imaging, actives raise or lower the signal
# Description: APR_HepG2_1hr is a cell-based, multiplexed-readout assay that uses HepG2, a human liver cell line, with measurements taken at 1 hour after chemical dosing in a 384-well plate.APR_HepG2_P-H2AX_1hr is one of 10 assay component(s) measured or calculated from the APR_HepG2_1hr assay. It is designed to make measurements of dna content, a form of viability reporter, as detected with fluorescence intensity signals by HCS Fluorescent Imaging technology.Data from the assay component APR_HepG2_P-H2AX_1hr was analyzed into 1 assay endpoint. This assay endpoint, APR_HepG2_P-H2AX_1hr, was analyzed with bidirectional fitting relative to DMSO as the negative control and baseline of activity. Using a type of viability reporter, measures of protein for gain or loss-of-signal activity can be used to understand the signaling at the pathway-level as they relate to the gene . Furthermore, this assay endpoint can be referred to as a primary readout, because this assay has produced multiple assay endpoints where this one serves a signaling function. To generalize the intended target to other relatable targets, this assay endpoint is annotated to the dna binding intended target family, where the subfamily is cellular response to DNA damage stimulus.
# Cells were treated with dimethyl sulfoxide (DMSO) as a solvent control at a final concentration of 0.5% v/v or with compounds in DMSO with a resulting final DMSO concentration of 0.5% v/v. Compound treatment was done at concentrations of 0.39, 0.78, 1.56, 3.12, 6.24, 12.5, 25, 50, 100, and 200 uM in duplicate on each plate. Cells were treated with compounds for 1, 24, or 72 hr. Carbonyl […] m-chloro-phenylhydrazone (CCCP) and taxol were used as positive controls for mitochondrial function and cytoskeletal stability, respectively; DMSO served as the negative control for this experiment. Cells were fixed by the direct addition of 50 uL formaldehyde in Hank's Balanced Salt Solution (HBSS) to a final concentration of 3.7%. After incubation in the fixation medium for 30 min at room temperature (293-298 K), cells were rinsed twice with HBSS and treated with cell permeabilization buffer (16 uL of 0.5% Triton X-100) for 10 min at room temperature (293-298 K) before labeling. For mitochondrial membrane potential and mitochondrial measurements, pre-fixed cells were incubated with 50 uL of MitoTracker Red CMXRos (Invitrogen) at a concentration of 250 nM for 30 min before fixation. In the remaining cases, post-fixed cells were labeled by incubation with a multiplexed mixture of primary antibodies in HBSS for 60 min at room temperature (293-298 K) to detect immunoreactivity of c-Jun (1:500), phospho-histone H3 (1:100), phospho-histone H2A.x (1:200), p53 (1:400), alpha-tubulin (1:200) and Hoechst 33342 (2 ug/mL). Cells were labeled for multiplexed imaging on two separate plates: a) Hoechst 33342, MitoTracker Red, phospho-histone H3, and alpha-tubulin, and b) Hoechst 33342, phospho-histone H2A.x, and c-Jun. A final rinse with HBSS (50 uL) was performed before analysis. The primary and secondary antibodies for the proteins were phospho-histone H3 (rabbit anti-phospho-histone H3 and FITC-donkey anti-rabbit IgG), phospho-histone H2A.x (mouse anti-phospho-histone H2A.x and FITC-donkey anti-mouse IgG), c-Jun (rabbit anti-phospho-c-Jun and Cy3-donkey anti-rabbit IgG), p53 (sheep anti-p53 and Cy5-donkey anti-sheep IgG), alpha-tubulin (mouse anti-alpha-tubulin and Cy5-donkey anti-mouse IgG). These antibodies are available as the CellCiphr HepG2 assay kit (Millipore).Digital images of each well were captured using a Cellomics ArrayScan VTI (Thermo Scientific Cellomics) (0.8 NA objective, 0.63x optical coupler, and XF-93 filter set) at 20x magnification. The images were acquired using the autofocus feature of the ArrayScan instrument, which entails the following steps. First, the camera focuses on channel 1 (Hoechst 33342), where nuclei are identified. Second, a Z offset of 1 um is used for capturing mitochondria (MitoTracker Red). […]
row,SMILES,outcome
1,COc1nc(C)nc(NC(=O)NS(=O)(=O)c2ccccc2CCC(F)(F)F)n1,inactive
2,CNC(=S)S,inactive
3,CCNc1nc(Cl)nc(NCC)n1,inactive
4,CC(C)Oc1cc(-n2nc(C(C)(C)C)oc2=O)c(Cl)cc1Cl,inactive
5,CCCCC(CC)COC(=O)c1ccccc1C(=O)OCC(CC)CCCC (stereo not given),inactive
6,N#Cc1cc(Br)c(O)c(Br)c1,inactive
7,Oc1ccccc1-c1ccccc1,inactive
8,O=C(O)COc1nc(Cl)c(Cl)cc1Cl,inactive
9,CON(C)C(=O)Nc1ccc(Cl)c(Cl)c1,inactive
10,CN(C)C(=S)SSC(=S)N(C)C,inactive
11,COC(=O)N(OC)c1ccccc1COc1ccn(-c2ccc(Cl)cc2)n1,inactive
12,CS/C(C)=N/OC(=O)N(C)SN(C)C(=O)O/N=C(\C)SC,inactive
13,CC(Oc1ccc(Cl)cc1Cl)C(=O)O (stereo not given),inactive
14,CCCCOC(=O)c1ccccc1C(=O)OCCCC,inactive
15,CCOC(=O)CC(SP(=S)(OC)OC)C(=O)OCC (stereo not given),inactive
16,COC(=O)C=C(C)OP(=O)(OC)OC,inactive
17,CCON=C(CC)C1=C(O)CC(c2c(C)cc(C)cc2C)CC1=O (stereo not given),inactive
18,COc1ccc(C(c2ccc(OC)cc2)C(Cl)(Cl)Cl)cc1,inactive
19,O=C(O)c1nc(Cl)ccc1Cl,inactive
20,N#Cc1nn(-c2c(Cl)cc(C(F)(F)F)cc2Cl)c(N)c1S(=O)C(F)(F)F (stereo not given),inactive

row,SMILES,outcome
1,C=CCC1=C(C)[C@@H](OC(=O)[C@@H]2[C@@H](C=C(C)C)C2(C)C)CC1=O,inactive
2,CCOP(=S)(OCC)SCn1c(=O)oc2cc(Cl)ccc21,inactive
3,CCOC(=O)C(Cl)Cc1cc(-n2nc(C)n(C(F)F)c2=O)c(F)cc1Cl (stereo not given),inactive
4,COP(=S)(OC)Oc1nc(Cl)c(Cl)cc1Cl,inactive
5,Fc1ccc(Oc2ccnc3cc(Cl)cc(Cl)c23)cc1,inactive
6,CCCCNC(=O)OCC#CI,inactive
7,COc1nc(NC(C)C)nc(NC(C)C)n1,inactive
8,CNC(=O)ON=CC(C)(C)SC,inactive
9,CC1=C(C(=O)Nc2ccccc2)SCCO1,inactive
10,COc1cnc(OC)n2nc(NS(=O)(=O)c3c(OCC(F)F)cccc3C(F)(F)F)nc12,inactive
11,C=CC1(C)OC(=O)N(c2cc(Cl)cc(Cl)c2)C1=O (stereo not given),inactive
12,COc1nc(C)nc(NC(=O)NS(=O)(=O)c2ccccc2Cl)n1,inactive
13,CO/C=C(/C(=O)OC)c1ccccc1Oc1cc(Oc2ccccc2C#N)ncn1,inactive
14,CC(C)C1(C)N=C(c2nc3ccccc3cc2C(=O)O)NC1=O (stereo not given),inactive
15,Cc1cc(Cl)ccc1OCC(=O)O,inactive
16,CCNc1nc(Cl)nc(NC(C)C)n1,inactive
17,O=C(Nc1ccccc1)Nc1ccnc(Cl)c1,inactive
18,C=CCC1=C(C)C(OC(=O)C2C(C=C(C)C)C2(C)C)CC1=O (stereo not given),inactive
19,COC(=O)C(C)Oc1ccc(Oc2ccc(Cl)cc2Cl)cc1 (stereo not given),inactive
20,Cc1ccc(-c2c(Cl)nc(C#N)n2S(=O)(=O)N(C)C)cc1,inactive
